Hits are enriched below; roughly 1.6% of the tested compounds scored in any of these assays.
KCNQ2 pot = enhances the rat KCNQ2 potassium channel; 0.54% of 310,000 active; CHO-K1 KCNQ2, FluxOR thallium flux fluorescence; active compounds read high; B-score at 10 µM; O88943;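 active = fluorescence ratio B-score at least 3 SD of library B-scores, with initial fluorescence B-score within 3 of them, cut at about 5.3 in these data; same plate scores as AID 2156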;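 also: B-score of peak minus minimum over baseline fluorescence ratio after K+ and Tl+ stimulus; positive B-score means potentiation of KCNQ2 with more thallium influx and brighter signal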
Target sequence (O88943 whole entry, looked up): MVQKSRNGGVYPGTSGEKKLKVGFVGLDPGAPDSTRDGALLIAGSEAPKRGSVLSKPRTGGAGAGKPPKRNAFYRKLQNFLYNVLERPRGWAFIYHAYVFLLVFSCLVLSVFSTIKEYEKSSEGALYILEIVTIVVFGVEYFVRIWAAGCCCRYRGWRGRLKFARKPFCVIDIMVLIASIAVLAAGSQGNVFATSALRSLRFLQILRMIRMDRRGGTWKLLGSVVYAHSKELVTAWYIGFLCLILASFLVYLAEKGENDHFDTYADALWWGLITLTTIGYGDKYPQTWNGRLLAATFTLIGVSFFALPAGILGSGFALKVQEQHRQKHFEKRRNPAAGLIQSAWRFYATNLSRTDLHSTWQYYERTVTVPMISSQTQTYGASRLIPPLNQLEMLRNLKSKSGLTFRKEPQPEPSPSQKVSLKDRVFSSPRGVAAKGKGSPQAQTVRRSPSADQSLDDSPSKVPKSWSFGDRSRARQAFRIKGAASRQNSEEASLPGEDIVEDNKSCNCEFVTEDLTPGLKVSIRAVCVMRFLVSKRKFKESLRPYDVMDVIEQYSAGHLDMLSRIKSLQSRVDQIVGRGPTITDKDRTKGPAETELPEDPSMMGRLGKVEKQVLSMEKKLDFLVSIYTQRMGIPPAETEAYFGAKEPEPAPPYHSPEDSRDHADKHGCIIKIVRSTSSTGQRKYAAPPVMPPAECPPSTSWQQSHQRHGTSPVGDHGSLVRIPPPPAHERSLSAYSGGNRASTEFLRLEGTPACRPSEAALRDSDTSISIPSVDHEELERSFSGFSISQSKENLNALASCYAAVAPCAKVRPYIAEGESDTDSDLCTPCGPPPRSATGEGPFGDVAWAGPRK
KCNQ2 block = inhibitors of rat KCNQ2 potassium channel. CHO-K1 KCNQ2, FluxOR thallium flux, 20 min; active compounds read low. B-score at 10 µM. 1.1% of 310,000 active. AID 2156;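 active = fluorescence ratio B-score at most minus 3 library SDs, with starting brightness B-score within 2 library SDs, cut at about -5.5 in these data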
KCNQ2 inh conf = rat KCNQ2 channel inhibition, confirmatory screen. shares compounds with KCNQ2 block. KCNQ2-expressing cells, thallium flux; active compounds read low. activity change, negative = inhibition, % at 10 µM. 57% of 1,000 active. AID 493025
KCNQ1 spec = human KCNQ1 activity in KCNQ2 inhibitor specificity screen. AID 493026. shares compounds with KCNQ2 block. 15% of 1,000 active. KCNQ1-expressing cells, FluxOR thallium flux fluorescence; active compounds read low. activity change, negative = inhibition, % at 10 µM;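 active = activity change at least 3 SD of negative controls below their mean in both duplicate wells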;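 also: CHO cells stably transfected with KCNQ1 and depolarized by potassium stimulus; peak minus minimum fluorescence over baseline after thallium addition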
CHO Tl ctr = counter-screen for KCNQ2 inhibitors: effect in parental CHO cells | activity change, % at 10 µM | shares compounds with KCNQ2 block | 14% of 1,000 active | thallium flux counter-screen; active compounds read low
KCNQ2 patch conf = blocks rat KCNQ2 current in automated patch clamp; KCNQ2-expressing cells; 49% of 550 active; AID 588531; calls only at 10 µM; shares compounds with KCNQ2 block
A number is an active result; i = inactive; nt = not tested or not shown; + = active, no number. Unless noted, no rule for the calls is given here.

SMILES	KCNQ2 pot	KCNQ2 block	KCNQ2 inh conf	KCNQ1 spec	CHO Tl ctr	others
CC(Oc1ccccc1)c1nnc(SCC(=O)NC2CC2)n1C (stereo unspecified)	i	i	nt	nt	nt
COc1ccc(-n2c(=S)[nH]c3cc(C(=O)NCCCN4CCCC4=O)ccc3c2=O)c(OC)c1	nt	i	nt	nt	nt
CCN(CC)CCn1c2c(c(SCC(=O)Nc3ccc4c(c3)OCCO4)nc1=O)CCCC2	i	i	nt	nt	nt
CCCCN(CC)C(=O)c1cccc(Cl)c1	i	i	nt	nt	nt
CCOC(=O)c1sc(NC(=O)c2cc(-c3ccccc3C)nc3ccccc23)c(C#N)c1C	i	-8.98	-40.0%	-35.5%	-26.0%	KCNQ2 patch conf=i
CC1(N(O)C=C2C=CC(=O)C=C2)CCCCC1=O (stereo unspecified)	nt	i	nt	nt	nt
CCOC(=O)Cn1c(=N)n(CCOc2ccc(OC)cc2)c2ccccc21	nt	i	nt	nt	nt
C=CCc1cccc(/C=N/NC(=O)c2ccccc2OC)c1O	i	i	nt	nt	nt
COc1ccccc1NC(=O)CN1CCN(CC(=O)Nc2ccc(F)cc2F)CC1	nt	i	nt	nt	nt
O=C(NCC(c1cccs1)N1CCOCC1)c1ccc(Cl)s1 (stereo unspecified)	i	-9.71	i	i	i
COc1ccc(CSC(=N)N)cc1[N+](=O)[O-]	i	i	nt	nt	nt
O=C(NNC(=O)c1ccco1)c1cccc([N+](=O)[O-])c1	i	i	nt	nt	nt
CN(C)c1ccc(/C=C2\CCCc3c2nc2ccccc2c3C(=O)O)cc1	i	i	nt	nt	nt
O=C(CCn1c(=O)oc2ccccc21)N(Cc1ccccc1)c1ccccc1	i	-11	-32%	i	i	KCNQ2 patch conf=+
Cc1ccc(NC(=O)COc2cccc(C)c2C)cc1S(=O)(=O)N1CCCCCC1	i	-8.8	-36%	-32%	-24%	KCNQ2 patch conf=i
CCCCN(CC)C(=O)c1ccc(-c2ccccc2)cc1	i	-6.8	-26%	i	i	KCNQ2 patch conf=i
COc1ccc(/C(N)=N/OC(=O)CC2CCCCC2)cc1	nt	i	nt	nt	nt
COc1cc(-c2cc(C(=O)Nc3ccc(N4CCOCC4)cc3)c3ccccc3n2)cc(OC)c1OC	nt	i	nt	nt	nt
CN(Cc1ccccc1)CC(O)COc1ccc(CNCc2cccnc2)cc1 (stereo unspecified)	nt	i	nt	nt	nt
O=C(OC(C(=O)Nc1ccc(Cl)c(C(F)(F)F)c1)c1ccccc1)C1=COCCO1 (stereo unspecified)	nt	i	nt	nt	nt
COc1ccc(C(O)Cc2nccn2C)cc1 (stereo unspecified)	nt	i	nt	nt	nt
CC(C)(CO)NCc1ccccc1OCC(=O)Nc1ccccc1	nt	i	nt	nt	nt
O=C(O)COc1ccc(-c2nnn(CC(=O)O)n2)cc1	i	i	nt	nt	nt
CSCc1ccc(C(=O)N2CCCC(Nc3ccc4c(c3)OCCO4)C2)o1 (stereo unspecified)	i	i	nt	nt	nt
COC(=O)c1c(NC(=O)c2ccccc2N(C)S(=O)(=O)c2ccccc2)sc2c1CCCC2	nt	i	nt	nt	nt
SMILES	KCNQ2 pot	KCNQ2 block	KCNQ2 inh conf	KCNQ1 spec	CHO Tl ctr	others
CCOC(=O)c1sc(NC(=O)c2ccncc2)c(C#N)c1C	i	i	nt	nt	nt
CCCC1NC(C(=O)O)Cc2c1[nH]c1ccccc21 (stereo unspecified)	nt	i	nt	nt	nt
Cc1cc(-n2c(C)cc(C(=O)CCl)c2C)no1	i	i	nt	nt	nt
NC(=O)COC(=O)CC12CC3CC(CC(Br)(C3)C1)C2	nt	i	nt	nt	nt
CCOC(=O)c1c(C)nc2c(c1-c1ccccc1)C(=O)c1ccccc1-2	i	-12	-30%	i	i	KCNQ2 patch conf=+
CN(CC(=O)Nc1ccc(N2CCOCC2)cc1)C(=O)CCc1cc(C(C)(C)C)c(O)c(C(C)(C)C)c1	i	i	nt	nt	nt
Cc1ccccc1-n1c(C)nnc1SCC(=O)NC1CCCc2ccccc21 (stereo unspecified)	i	-7.67	i	i	i
COc1ccc(S(=O)(=O)N(CC(=O)NCc2ccccn2)Cc2ccccc2)cc1	nt	i	nt	nt	nt
COc1ccccc1S(=O)(=O)Cc1ccc(C(=O)N2CCN(c3cccc(Cl)c3)CC2)o1	i	-10	-37%	i	i	KCNQ2 patch conf=i
CN(C)c1ccc(C(=S)N2CCCC2)cc1Br	i	i	nt	nt	nt
Cc1cc(C)c(C)c(N=Nc2nc3ccccc3n2C)c1C	nt	i	nt	nt	nt
CCOc1cc(C(=O)NC(C)CCc2ccccc2)cc(OCC)c1OCC (stereo unspecified)	i	i	nt	nt	nt
CC(=O)Nc1ccc(NC(=O)C2CCN(c3ccc(C(F)(F)F)cn3)CC2)cc1	i	i	nt	nt	nt
Cc1ccccc1OCC(=O)Nc1ccccc1N1CCCCC1	i	-10	-26%	i	i	KCNQ2 patch conf=+
CC1(C(=O)OCC(=O)Nc2nnc(-c3ccccc3)o2)CC1(Cl)Cl (stereo unspecified)	i	i	nt	nt	nt
CCCSc1cc(N2CCOCC2)nc(-c2ccccc2Cl)n1	nt	i	nt	nt	nt
N#C/C(=C\C=C\c1ccccc1)C(=O)Nc1ccccc1	i	-7.4	i	i	i
CC(OC(=O)CC(NC(=O)c1ccccc1Cl)c1ccccc1)C(=O)Nc1cccc(Cl)c1Cl (stereo unspecified)	nt	i	nt	nt	nt
COc1ccc(-c2nc(CS(=O)CC(=O)NCc3ccc4c(c3)OCO4)c(C)o2)cc1OC (stereo unspecified)	i	i	nt	nt	nt
Cc1ccc(S(=O)(=O)CCC(=O)N(C)C2CCCCC2)cc1	i	i	nt	nt	nt
CCOc1ccc(NC(=O)N[C@@H](CCSC)C(=O)OC)cc1	i	i	nt	nt	nt
CCOC(=O)c1ccc(N=c2sc(C(=O)OC)cc(=O)n2Cc2ccc3c(c2)OCO3)cc1	i	-5.94	nt	nt	nt
Cc1ccc(-c2cc(C(=O)N3CC(C)OC(C)C3)c3ccccc3n2)o1 (stereo unspecified)	i	-11	-33%	i	i	KCNQ2 patch conf=+
N#Cc1c(NC2CCCCC2)nc(-c2ccco2)c2c1CCCC2	i	-7	-34%	i	i	KCNQ2 patch conf=i
CC(C(=O)NCC1CCCCC1)N(C)Cc1ccc(Cl)cc1 (stereo unspecified)	i	-6.7	i	i	i
SMILES	KCNQ2 pot	KCNQ2 block	KCNQ2 inh conf	KCNQ1 spec	CHO Tl ctr	others
COc1ccccc1-n1c(SCc2cc(=O)oc3cc(O)ccc23)nc2ccccc2c1=O	nt	i	nt	nt	nt
C=C1CCc2c([nH]c3ccc(OCC(C)C)cc23)C1=O	nt	i	nt	nt	nt
CCCCN(C)c1nc(-c2ccco2)c2c(c1C#N)CC(C)(C)OC2	i	-8.2	i	i	i
CCCCOc1cccc(OCCCC)c1C(=O)Nc1cc(C)on1	i	-9.7	-43%	-34%	-34%	KCNQ2 patch conf=+
COc1ccc(/C=C/CN2CCCC(CO)(Cc3cccc(Cl)c3)C2)cc1 (stereo unspecified)	i	-6.8	-23%	i	i	KCNQ2 patch conf=i
CCO[C@H]1OC(C(N)=O)=C[C@@H](C(C)(C)C)[C@@H]1CCCO	i	i	nt	nt	nt
CCOC(=O)c1ccc(N2CCN(C(=O)c3ccccc3)CC2)c(NC(=O)c2ccco2)c1	nt	i	nt	nt	nt
N#Cc1ccc(/C=C/C(=O)c2cccnc2)cc1	i	-10.6	-29.0%	i	i	KCNQ2 patch conf=i
NC(=O)C1CC(O)CN1c1nc(CN2CCOCC2)nc2scc(-c3ccccc3)c12 (stereo unspecified)	i	-8.9	i	i	i
CCCCN(C(=O)c1cccc2c(=O)c(C)c(-c3ccccc3)oc12)c1ccccc1	nt	i	nt	nt	nt
C[C@H]1[C@H](C)CC[C@]2(C)CC[C@]3(C)C(=CC[C@@H]4[C@@]5(C)CC[C@@H](O)[C@](C)(C(=O)O)[C@@H]5CC[C@]43C)[C@H]12	i	-9.2	nt	nt	nt
Cn1c(C(=O)N2CCc3ccccc3C2)cc2oc3ccccc3c21	i	-11	-16%	i	i	KCNQ2 patch conf=+
O=C(CSc1nccc(-c2cccs2)n1)Nc1ccc(Cl)cc1	i	i	nt	nt	nt
Nc1ccccc1SCCS(=O)(=O)c1ccc(Cl)cc1	i	i	nt	nt	nt
CC1(C)CC(=O)C(C(c2ccc(F)cc2)C2C(=O)CC(C)(C)CC2=O)C(=O)C1	nt	i	nt	nt	nt
COc1cccc(OCc2cc(C3Nc4ccccc4C(=O)N3Cc3ccco3)ccc2OC)c1 (stereo unspecified)	i	-5.87	nt	nt	nt

Source: PubChem (Johns Hopkins Ion Channel Center)
